Results: PubChem BioAssay (NCATS)
Inconclusive results are not listed. Active and inactive are the calls of the source. Unless noted, the call rests on the fitted dose curve.

Key:
[1] = qHTS for Inhibitors of the Functional Ribonucleoprotein Complex (vRNP) of Lassa (LASV) Arenavirus: LASV Primary Screen - GLuc reporter signal (AID 1347082; calls by dose curve; tested in HEK293 reporter line; further: series mostly up to about 57 µM; nearly all actives have a fitted effect of over 60% in size)
[2] = qHTS for Inhibitors of the Functional Ribonucleoprotein Complex (vRNP) of Lassa (LASV) Arenavirus: Viability assay - alamar blue signal for LASV Primary Screen (AID 1347083; calls by dose curve; tested in HEK293 reporter line; further: series mostly up to about 57 µM; nearly all actives have a fitted effect of over 80% in size)
[3] = qHTS for Inhibitors of the Functional Ribonucleoprotein Complex (vRNP) of Lymphocytic Choriomeningitis Arenaviruses (LCMV): Viability assay - alamar blue signal for LCMV Primary Screen (AID 1347085; calls by dose curve; tested in HEK293 reporter line; further: series mostly up to about 57 µM; nearly all actives have a fitted effect of over 80% in size)
[4] = molecular target: Nucleoprotein (Lymphocytic choriomeningitis virus (strain Armstrong)) (UniProt P09992); test: qHTS for Inhibitors of the Functional Ribonucleoprotein Complex (vRNP) of Lymphocytic Choriomeningitis Arenaviruses (LCMV): LCMV Primary Screen - GLuc reporter signal (AID 1347086); further: series mostly up to about 57 µM; nearly all actives have a fitted effect of over 70% in size
[5] = qHTS of pediatric cancer cell lines to identify multiple opportunities for drug repurposing: Primary screen for SJ-GBM2 cells (AID 1347091; active means well fitted curve in the direction sought with a large enough effect; an effect the other way counts as inactive or inconclusive)
Summary of the method: (§1)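 Eight- or eleven-point concentration series, 48 h treatment at 37 degrees C in growth media; readout CellTiter-Glo luminescence. Potency and efficacy were taken from the concentration-response curves.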

[6] = qHTS of pediatric cancer cell lines to identify multiple opportunities for drug repurposing: Primary screen for BT-37 cells (AID 1347094; active means well fitted curve in the direction sought with a large enough effect; an effect the other way counts as inactive or inconclusive; further: series mostly up to about 57 µM)
Summary of the method: (§2)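 Cells seeded at 500-1,000 cells/well in growth media, rested 5 hours at 37 degrees C, 5% CO2, then dosed; MIPE compounds at 11-point (from 0.78 nM) and NPC at 8-point (from 0.59 nM) final concentrations. Viability by CellTiter-Glo luminescence after 48 hours.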

[7] = qHTS of pediatric cancer cell lines to identify multiple opportunities for drug repurposing: Primary screen for NB-EBc1 cells (AID 1347095; active means well fitted curve in the direction sought with a large enough effect; an effect the other way counts as inactive or inconclusive)
Summary of the method: as §2

[8] = qHTS of pediatric cancer cell lines to identify multiple opportunities for drug repurposing: Primary screen for U-2 OS cells (AID 1347096; active means well fitted curve in the direction sought with a large enough effect; an effect the other way counts as inactive or inconclusive; further: nearly all actives have a fitted effect of over 50% in size)
Summary of the method: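 Cells (500-1,000/well) in growth media were settled 5 h at 37 degrees C, then given compounds for 48 h. Viability was read as CellTiter-Glo luminescence. Primary runs used MIPE at 11 points (0.78 nM-46 µM) and NPC at 8 points (0.59 nM-46 µM); follow-ups used 11 points.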

[9] = qHTS of pediatric cancer cell lines to identify multiple opportunities for drug repurposing: Primary screen for Saos-2 cells (AID 1347097; active means well fitted curve in the direction sought with a large enough effect; an effect the other way counts as inactive or inconclusive; further: nearly all actives have a fitted effect of over 40% in size)
Summary of the method: as §2

[10] = qHTS of pediatric cancer cell lines to identify multiple opportunities for drug repurposing: Primary screen for DAOY cells (AID 1347090; active means well fitted curve in the direction sought with a large enough effect; an effect the other way counts as inactive or inconclusive; further: series mostly up to about 46 µM; nearly all actives have a fitted effect of over 55% in size)
Summary of the method: as §1

[11] = qHTS of pediatric cancer cell lines to identify multiple opportunities for drug repurposing: Primary screen for SK-N-MC cells (AID 1347093; active means well fitted curve in the direction sought with a large enough effect; an effect the other way counts as inactive or inconclusive; further: series mostly up to about 46 µM)
Summary of the method: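 Metabolically active cells were quantified by ATP-dependent luminescence (CellTiter-Glo, 15 min at room temperature) following 48 h treatment. Cells had been plated at 500-1,000 per well and settled for 5 h beforehand.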

Measured: Potency

Chain of Nucleoprotein (Lymphocytic choriomeningitis virus (strain Armstrong)) (P09992 whole entry, looked up): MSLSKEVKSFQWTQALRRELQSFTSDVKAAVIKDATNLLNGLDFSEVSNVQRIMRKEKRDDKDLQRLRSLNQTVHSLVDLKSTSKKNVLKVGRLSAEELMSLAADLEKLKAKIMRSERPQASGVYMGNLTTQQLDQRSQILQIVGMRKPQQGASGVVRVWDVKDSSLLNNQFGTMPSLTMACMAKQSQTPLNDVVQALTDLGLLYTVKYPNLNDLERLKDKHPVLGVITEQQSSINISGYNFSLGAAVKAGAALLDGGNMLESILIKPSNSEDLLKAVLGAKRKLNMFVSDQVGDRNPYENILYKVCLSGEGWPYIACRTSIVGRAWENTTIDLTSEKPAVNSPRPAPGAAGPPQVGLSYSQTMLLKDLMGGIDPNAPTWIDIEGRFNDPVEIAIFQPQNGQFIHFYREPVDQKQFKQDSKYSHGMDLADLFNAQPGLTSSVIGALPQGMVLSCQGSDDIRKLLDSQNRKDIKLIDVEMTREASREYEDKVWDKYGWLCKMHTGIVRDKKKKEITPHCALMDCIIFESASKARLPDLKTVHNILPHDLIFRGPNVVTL

Cc1c(N)c(=O)n(-c2ccccc2)n1C
inactive: [1] | [2] | [3] | [4]

CC(C)C[C@@H]1[C@H](c2ccccc2)OC(=O)N1CCCN1CCCCCC1
inactive: [1] | [2] | [3] | [4]

CCC(CN)=C(c1ccccc1)c1ccccc1
inactive: [1] | [2] | [3] | [4]

CC(=O)Nc1ccn(C2COC(COC(=O)c3ccccc3)O2)c(=O)n1 (centres undefined)
inactive: [1] | [2] | [3] | [4]

CCCCCCCCCCCCCCCCC(C(=O)O)C(O)(CC(=O)O)C(=O)O (centres undefined)
inactive: [1] | [2] | [3] | [4]

COCCc1ccc(OCC(O)CNC(C)C)cc1 (centres undefined)
inactive: [1] | [2] | [3] | [4]

CN(C)C(=O)Nc1ccc(Cl)c(Cl)c1
inactive: [1] | [2] | [3] | [4]

CC(C)NCC(O)c1ccc2ccccc2c1 (centres undefined)
inactive: [1] | [2] | [3] | [4]

CCCCN(CCCC)CCC(O)c1cc2c(Cl)cc(Cl)cc2c2cc(C(F)(F)F)ccc12 (centres undefined)
inactive: [1] | [2] | [3] | [4]

COc1ccc(-n2nc(CCC(=O)N(C)O)cc2-c2ccc(Cl)cc2)cc1
inactive: [1] | [2] | [3] | [4]

CCOC(=O)c1ccc(OC(=O)CCCCCN=C(N)N)cc1
inactive: [1] | [2] | [3] | [4]

c1ccc(CN(CC2=NCCN2)c2ccccc2)cc1
inactive: [1] | [2] | [3] | [4]

Oc1ccc(O)cc1
inactive: [1] | [2] | [3] | [4]

CN1CCN(CCCN2c3ccccc3Sc3ccc(S(=O)(=O)N(C)C)cc32)CC1
inactive: [1] | [2] | [3] | [4]

COc1ccc(CN(CCN(C)C)c2ccccn2)cc1
inactive: [1] | [2] | [3] | [4]

O=C(CN1CCN(Cc2ccc3c(c2)OCO3)CC1)N1c2ccccc2Sc2ccccc21
inactive: [1] | [2] | [3] | [4]

CC(=O)N1CCN(c2ccc(O)cc2)CC1
inactive: [1] | [2] | [3] | [4]

C=C1C(=C/C=C2\CCC[C@]3(C)[C@@H]([C@H](C)/C=C/[C@@H](O)C4CC4)CC[C@@H]23)C[C@@H](O)C[C@@H]1O
inactive: [1] | [2] | [3] | [4]

COc1cc(C(=S)N2CCOCC2)ccc1O
inactive: [1] | [2] | [3] | [4]

CC(C)(C)c1ccc(C(=O)CCCCl)cc1
inactive: [1] | [2] | [3] | [4]

CN(C)CCc1c[nH]c2ccc(O)cc12
not listed: [10] | [11]
inactive: all other assays above

N/C(=N\N=C\c1ccc(Cl)cc1)N/N=C/c1ccc(Cl)cc1
inactive: [1] | [2] | [3] | [4]

O=C(COc1ccc(Cl)cc1)N1CCN(Cc2ccc3c(c2)OCO3)CC1
inactive: [1] | [2] | [3] | [4]

COC1=C(OC)C(=O)C(CCCCCCCCCCO)=C(C)C1=O
inactive: [1] | [2] | [3] | [4]

CCCCC1C(=O)NC(=O)N(C2CCCCC2)C1=O (centres undefined)
inactive: all assays above

Fc1ccc(C(c2ccc(F)cc2)N2CCN(C/C=C/c3ccccc3)CC2)cc1
inactive: [1] | [2] | [3] | [4]

O=C(O)CN(CCOCCOCCN(CC(=O)O)CC(=O)O)CC(=O)O
inactive: [1] | [2] | [3] | [4]

Cc1[nH]c(C)c(Cl)c(=O)c1Cl
inactive: [1] | [2] | [3] | [4]
